Measurements: the supplement of paper PMC10849652
The full data set covers some 8,800 targets. This sample favours those with a hit. About 0.5% of all pairs of compound and target were hits.

Key:
Assay in all cases: log2 fold change, soluble protein after heating vs DMSO (PISA); higher = thermal stabilisation; K562 lysate, 10 uM; active = over 0.2 and 3.5 SD of the protein, either way, in both replicates (recomputed)
vemurafenib = compound: CCCS(=O)(=O)Nc1ccc(F)c(C(=O)c2c[nH]c3ncc(-c4ccc(Cl)cc4)cc23)c1F [vemurafenib]
In short: (§1)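 Log-two fold change in thermal stability relative to solvent controls is reported from duplicates. For each sample, crude K562 extract from dounce-homogenised pellets in PBS pH 7.4 with 1 mM MgCl2, at 1 mg/mL protein, was treated with 10 μM compound for 30 min. Aliquots heated for 3 min across 48°C-58°C were pooled, brought to 0.5% NP-40 at 4°C and cleared at 21,000xg for 90 min. The supernatant was quantified by TMTpro 16plex LC-MS/MS with channel sums equalised.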

[1] = compound: CCCS(=O)(=O)Nc1ccc(F)c(C(=O)c2c[nH]c3ncc(Cl)cc23)c1F
In short: as §1

barasertib = compound: CCN(CCCOc1ccc2c(Nc3cc(CC(=O)Nc4cccc(F)c4)[nH]n3)ncnc2c1)CCOP(=O)(O)O [barasertib]
In short: as §1

[2] = compound: CC[C@@H]1C(=O)N(C)c2cnc(Nc3ccc(C(=O)NC4CCN(C)CC4)cc3OC)nc2N1C1CCCC1
In short: as §1

volasertib = compound: CC[C@@H]1C(=O)N(C)c2cnc(Nc3ccc(C(=O)N[C@H]4CC[C@H](N5CCN(CC6CC6)CC5)CC4)cc3OC)nc2N1C(C)C [volasertib]
In short: as §1

[3] = compound: CCn1c(C(=O)N(C2CC2)C2CC2)cc2c3c(ncn3C)c(Nc3cc(C)n(C)n3)nc21
In short: as §1

[4] = compound: CCn1cc(-c2ccnc3[nH]c(-c4cccc(CN(C)C)c4)cc23)c(-c2ccc(NC(=O)N(C)C)cc2)n1
In short: as §1

[5] = compound: CN1CCC(CNc2ccc3ncc(-c4cccc(OC(F)(F)F)c4)n3n2)CC1
In short: as §1

saracatinib = compound: CN1CCN(CCOc2cc(OC3CCOCC3)c3c(Nc4c(Cl)ccc5c4OCO5)ncnc3c2)CC1 [saracatinib]
In short: as §1

sotrastaurin = compound: CN1CCN(c2nc(C3=C(c4c[nH]c5ccccc45)C(=O)NC3=O)c3ccccc3n2)CC1 [sotrastaurin]
In short: as §1

alvocidib = compound: CN1CC[C@H](c2c(O)cc(O)c3c(=O)cc(-c4ccccc4Cl)oc23)[C@H](O)C1 [alvocidib]
In short: as §1

Tubastatin A = compound: CN1CCc2c(c3ccccc3n2Cc2ccc(C(=O)NO)cc2)C1 [Tubastatin A]
In short: as §1

[6] = compound: CNC(=O)C1=CC=CC=C1NC2=NC(=NC=C2Cl)NC3=C(C=C(C=C3)N4CCOCC4)OC
In short: as §1

defactinib = compound: CNC(=O)c1ccc(Nc2ncc(C(F)(F)F)c(NCc3nccnc3N(C)S(C)(=O)=O)n2)cc1 [defactinib]
In short: as §1

[7] = compound: CNc1nc(-c2ccc3c(N)n[nH]c3c2)cc(N2C[C@@H](C(=O)NC3CCCCC3)CC[C@H]2C)n1
In short: as §1

encorafenib = compound: COC(=O)N[C@@H](C)CNc1nccc(-c2cn(C(C)C)nc2-c2cc(Cl)cc(NS(C)(=O)=O)c2F)n1 [encorafenib]
In short: as §1

[8] = compound: COC(=O)[C@H](CCSC)NC(=O)C1=C(C=C(C=C1)NC[C@H](CS)N)C2=CC=CC=C2
In short: as §1

alisertib = compound: COc1cc(Nc2ncc3c(n2)-c2ccc(Cl)cc2C(c2c(F)cccc2OC)=NC3)ccc1C(=O)O [alisertib]
In short: as §1

[9] = compound: COc1cc2nc(-c3cc(F)ccc3O)nc(N[C@@H]3CNC[C@H]3C(C)(C)O)c2cc1OC
In short: as §1

gefitinib = compound: COc1cc2ncnc(Nc3ccc(F)c(Cl)c3)c2cc1OCCCN1CCOCC1 [gefitinib]
In short: as §1

Measured: log2 fold change

IRF2BP1 (UniProt Q8IU81)
inactive: vemurafenib 0.015 | [1] 0.023 | barasertib -0.003 | [2] 0.026 | volasertib -0.088 | [3] 0.014 | [4] 0.037 | [5] -0.06 | saracatinib 0 | sotrastaurin 0.01 | alvocidib -0.029 | Tubastatin A -0.047 | [6] 0.095 | defactinib 0.045 | [7] 0.091 | encorafenib 0.025 | [8] 0.117 | alisertib 0.042 | [9] 0.038 | gefitinib -0.003

HEATR3 (UniProt Q7Z4Q2)
UniProt Q7Z4Q2, sequence (Q7Z4Q2 whole entry, looked up): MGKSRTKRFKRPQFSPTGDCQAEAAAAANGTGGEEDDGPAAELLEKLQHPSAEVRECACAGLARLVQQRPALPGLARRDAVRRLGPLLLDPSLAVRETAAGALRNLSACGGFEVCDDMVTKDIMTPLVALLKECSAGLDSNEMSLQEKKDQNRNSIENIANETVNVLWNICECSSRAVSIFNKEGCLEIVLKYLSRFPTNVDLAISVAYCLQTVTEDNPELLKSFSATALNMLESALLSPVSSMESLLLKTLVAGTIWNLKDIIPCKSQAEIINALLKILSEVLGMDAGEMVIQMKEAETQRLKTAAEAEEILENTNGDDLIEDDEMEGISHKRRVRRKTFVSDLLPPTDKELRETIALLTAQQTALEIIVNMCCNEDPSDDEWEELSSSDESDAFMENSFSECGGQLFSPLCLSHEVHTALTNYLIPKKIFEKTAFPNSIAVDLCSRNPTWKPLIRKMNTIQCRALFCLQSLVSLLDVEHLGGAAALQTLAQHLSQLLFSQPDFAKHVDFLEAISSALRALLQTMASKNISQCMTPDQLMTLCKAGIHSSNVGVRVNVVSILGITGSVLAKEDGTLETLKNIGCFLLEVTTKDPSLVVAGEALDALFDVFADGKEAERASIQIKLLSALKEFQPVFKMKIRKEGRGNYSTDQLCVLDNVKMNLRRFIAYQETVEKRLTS
inactive: vemurafenib 0.025 | [1] 0.026 | barasertib 0.026 | [2] -0.048 | volasertib -0.028 | [3] 0.032 | [4] -0.064 | [5] -0.089 | saracatinib -0.019 | sotrastaurin 0.026 | alvocidib 0.007 | Tubastatin A -0.129 | [6] 0.02 | defactinib 0.012 | [7] 0 | encorafenib 0.014 | [8] 0.116 | alisertib 0.018 | [9] -0.046 | gefitinib 0.003

IRAK4 (UniProt Q9NWZ3)
inactive: vemurafenib -0.028 | [1] -0.005 | barasertib 0.107 | [2] -0.085 | volasertib -0.022 | [3] 0.063 | [4] 0.001 | [5] 0.19 | saracatinib 0.045 | sotrastaurin -0.022 | alvocidib 0.01 | Tubastatin A -0.083 | defactinib 0.145 | [7] -0.018 | encorafenib -0.032 | [8] 0.032 | alisertib 0.006 | [9] 0.111 | gefitinib 0.045
active: [6] 0.261

HSPA8 (UniProt P11142)
inactive: vemurafenib -0.024 | [1] 0.003 | barasertib -0.035 | [2] -0.031 | volasertib -0.003 | [3] 0.002 | [4] -0.005 | [5] 0.014 | saracatinib -0.001 | sotrastaurin 0.004 | alvocidib 0.005 | Tubastatin A 0.056 | [6] -0.036 | defactinib -0.003 | [7] -0.019 | encorafenib -0.004 | [8] 0.009 | alisertib 0.002 | [9] -0.004 | gefitinib 0.008

KDM5C (UniProt P41229)
inactive: vemurafenib 0.001 | [1] 0.036 | barasertib 0.096 | [2] -0.031 | volasertib 0.004 | [3] -0.001 | [4] -0.028 | [5] -0.059 | saracatinib 0.008 | sotrastaurin 0.019 | alvocidib -0.02 | Tubastatin A -0.115 | [6] 0.059 | defactinib -0.009 | [7] 0.04 | encorafenib -0.018 | [8] 0.176 | alisertib -0.01 | [9] 0.09 | gefitinib -0.013

HK1 isoform 2 (UniProt P19367)
inactive: vemurafenib 0.009 | [1] 0.003 | barasertib 0.012 | [2] -0.023 | volasertib -0.004 | [3] 0.014 | [4] -0.008 | [5] -0.013 | saracatinib -0.015 | sotrastaurin 0.004 | alvocidib -0.001 | Tubastatin A -0.038 | [6] -0.009 | defactinib 0.001 | [7] -0.011 | encorafenib 0.003 | [8] 0.004 | alisertib 0.017 | [9] -0.007 | gefitinib -0.011

HMGCL (UniProt P35914)
UniProt P35914, sequence (P35914 whole entry, looked up): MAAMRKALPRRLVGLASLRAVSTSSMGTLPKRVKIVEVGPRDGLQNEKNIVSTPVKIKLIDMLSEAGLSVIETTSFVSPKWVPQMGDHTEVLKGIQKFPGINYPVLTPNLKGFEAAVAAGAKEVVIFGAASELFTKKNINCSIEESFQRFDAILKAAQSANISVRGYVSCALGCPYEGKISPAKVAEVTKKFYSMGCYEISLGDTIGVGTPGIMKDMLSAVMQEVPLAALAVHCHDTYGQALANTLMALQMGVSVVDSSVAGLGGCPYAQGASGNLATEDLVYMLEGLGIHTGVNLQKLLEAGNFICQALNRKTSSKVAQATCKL
inactive: vemurafenib -0.017 | [1] 0.01 | barasertib 0.027 | [2] 0.037 | volasertib 0.014 | [3] 0.037 | [4] 0.05 | [5] -0.02 | saracatinib -0.013 | sotrastaurin -0.01 | alvocidib 0.013 | Tubastatin A -0.012 | [6] -0.015 | defactinib 0.059 | [7] 0.055 | encorafenib 0.032 | [8] -0.102 | alisertib -0.031 | [9] -0.016 | gefitinib -0.021

INPPL1 (UniProt O15357)
UniProt O15357, sequence (O15357 whole entry, looked up): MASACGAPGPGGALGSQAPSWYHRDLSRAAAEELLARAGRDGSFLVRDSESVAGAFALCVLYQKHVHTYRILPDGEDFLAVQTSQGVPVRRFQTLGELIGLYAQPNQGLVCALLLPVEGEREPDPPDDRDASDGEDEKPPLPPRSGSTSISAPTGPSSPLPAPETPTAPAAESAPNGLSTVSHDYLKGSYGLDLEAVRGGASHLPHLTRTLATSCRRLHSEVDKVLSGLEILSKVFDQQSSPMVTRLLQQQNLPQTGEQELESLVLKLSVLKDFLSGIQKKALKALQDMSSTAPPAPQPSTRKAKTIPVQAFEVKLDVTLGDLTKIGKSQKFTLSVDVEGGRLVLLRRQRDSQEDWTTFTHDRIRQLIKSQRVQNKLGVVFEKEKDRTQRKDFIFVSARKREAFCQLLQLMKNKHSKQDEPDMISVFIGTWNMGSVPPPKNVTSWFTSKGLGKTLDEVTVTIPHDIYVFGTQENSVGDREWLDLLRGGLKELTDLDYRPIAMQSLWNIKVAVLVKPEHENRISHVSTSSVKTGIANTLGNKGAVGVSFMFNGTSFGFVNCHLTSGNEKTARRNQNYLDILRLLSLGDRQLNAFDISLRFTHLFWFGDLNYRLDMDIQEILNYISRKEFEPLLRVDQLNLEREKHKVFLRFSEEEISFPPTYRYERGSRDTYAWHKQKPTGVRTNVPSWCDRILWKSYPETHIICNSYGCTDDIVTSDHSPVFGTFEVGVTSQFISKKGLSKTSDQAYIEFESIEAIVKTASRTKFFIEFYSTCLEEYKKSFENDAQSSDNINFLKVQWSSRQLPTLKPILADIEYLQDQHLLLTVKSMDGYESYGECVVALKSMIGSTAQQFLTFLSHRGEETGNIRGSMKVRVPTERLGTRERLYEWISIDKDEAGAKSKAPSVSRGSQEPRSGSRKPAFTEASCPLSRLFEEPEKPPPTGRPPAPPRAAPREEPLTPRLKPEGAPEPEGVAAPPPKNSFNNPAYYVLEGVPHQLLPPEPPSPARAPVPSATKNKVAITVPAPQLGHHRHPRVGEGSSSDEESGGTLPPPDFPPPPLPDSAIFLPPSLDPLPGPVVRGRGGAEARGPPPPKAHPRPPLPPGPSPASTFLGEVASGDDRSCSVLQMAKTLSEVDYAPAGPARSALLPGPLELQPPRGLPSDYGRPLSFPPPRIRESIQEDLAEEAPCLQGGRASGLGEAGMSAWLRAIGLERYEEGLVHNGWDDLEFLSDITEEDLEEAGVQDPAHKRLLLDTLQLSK
inactive: vemurafenib 0.023 | [1] 0.01 | barasertib 0.028 | [2] -0.02 | volasertib -0.047 | [3] 0.095 | [4] -0.017 | [5] -0.06 | saracatinib 0.005 | sotrastaurin 0.019 | alvocidib -0.001 | Tubastatin A -0.177 | [6] 0.039 | defactinib 0 | [7] -0.001 | encorafenib 0.009 | [8] 0.037 | alisertib 0.036 | [9] -0.013 | gefitinib 0.01

GUSB (UniProt P08236)
inactive: vemurafenib 0.013 | [1] 0.028 | barasertib -0.024 | [2] -0.049 | volasertib 0.053 | [3] 0.027 | saracatinib -0.008 | sotrastaurin 0.038 | alvocidib -0.278 | Tubastatin A 0.022 | [6] 0.017 | defactinib 0.015 | [7] -0.027 | encorafenib 0.089 | [8] -0.019 | alisertib 0.089 | [9] 0.071 | gefitinib -0.049
active: [4] -0.561 | [5] 0.355

KEAP1 (UniProt Q14145)
inactive: vemurafenib 0.014 | [1] 0 | barasertib 0.01 | [2] -0.008 | volasertib -0.001 | [3] -0.016 | [4] -0.017 | [5] 0.044 | saracatinib -0.018 | sotrastaurin 0.033 | alvocidib -0.024 | Tubastatin A -0.019 | [6] -0.008 | defactinib 0.014 | [7] 0.017 | encorafenib 0.043 | [8] -0.094 | alisertib 0.012 | [9] 0.013 | gefitinib 0.018

GRB10 (UniProt Q13322)
inactive: vemurafenib 0.001 | [1] 0.051 | barasertib 0.054 | [2] -0.054 | volasertib -0.103 | [3] 0.012 | [4] -0.023 | [5] 0.016 | saracatinib -0.082 | sotrastaurin 0.028 | alvocidib -0.061 | Tubastatin A -0.226 | [6] 0.015 | defactinib 0.003 | [7] 0.02 | encorafenib 0.065 | [8] 0.01 | alisertib 0 | [9] -0.02 | gefitinib -0.043

GLUL (UniProt P15104)
UniProt P15104, sequence (P15104 whole entry, looked up): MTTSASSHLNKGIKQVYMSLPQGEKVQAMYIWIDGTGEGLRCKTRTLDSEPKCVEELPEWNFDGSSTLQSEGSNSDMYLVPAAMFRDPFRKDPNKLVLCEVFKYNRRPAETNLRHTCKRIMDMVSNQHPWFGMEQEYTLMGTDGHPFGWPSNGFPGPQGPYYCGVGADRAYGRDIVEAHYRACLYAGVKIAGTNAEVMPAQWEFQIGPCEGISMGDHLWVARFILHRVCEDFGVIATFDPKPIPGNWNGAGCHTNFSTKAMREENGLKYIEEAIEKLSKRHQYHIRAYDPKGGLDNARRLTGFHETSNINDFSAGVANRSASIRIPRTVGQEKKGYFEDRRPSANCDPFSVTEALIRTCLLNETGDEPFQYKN
inactive: vemurafenib -0.055 | [1] 0.012 | barasertib -0.026 | [2] -0.028 | volasertib -0.024 | [3] 0.021 | [4] 0.326 | [5] -0.058 | saracatinib -0.004 | sotrastaurin 0.016 | alvocidib 0.011 | Tubastatin A 0.015 | [6] 0.034 | defactinib 0.027 | [7] -0.125 | encorafenib -0.002 | [8] 0.029 | alisertib 0.002 | [9] -0.019 | gefitinib -0.004

GLB1 (UniProt P16278)
active: [8] 0.327
inactive: vemurafenib -0.034 | [1] 0.012 | barasertib -0.029 | [2] 0.02 | volasertib -0.045 | [3] -0.017 | [4] -0.066 | [5] 0.019 | saracatinib -0.032 | sotrastaurin 0.043 | alvocidib -0.042 | Tubastatin A -0.032 | [6] 0.005 | defactinib 0.006 | [7] 0.055 | encorafenib -0.036 | alisertib 0.022 | [9] 0.007 | gefitinib -0.015

INTS8 (UniProt Q75QN2)
UniProt Q75QN2, sequence (Q75QN2 whole entry, looked up): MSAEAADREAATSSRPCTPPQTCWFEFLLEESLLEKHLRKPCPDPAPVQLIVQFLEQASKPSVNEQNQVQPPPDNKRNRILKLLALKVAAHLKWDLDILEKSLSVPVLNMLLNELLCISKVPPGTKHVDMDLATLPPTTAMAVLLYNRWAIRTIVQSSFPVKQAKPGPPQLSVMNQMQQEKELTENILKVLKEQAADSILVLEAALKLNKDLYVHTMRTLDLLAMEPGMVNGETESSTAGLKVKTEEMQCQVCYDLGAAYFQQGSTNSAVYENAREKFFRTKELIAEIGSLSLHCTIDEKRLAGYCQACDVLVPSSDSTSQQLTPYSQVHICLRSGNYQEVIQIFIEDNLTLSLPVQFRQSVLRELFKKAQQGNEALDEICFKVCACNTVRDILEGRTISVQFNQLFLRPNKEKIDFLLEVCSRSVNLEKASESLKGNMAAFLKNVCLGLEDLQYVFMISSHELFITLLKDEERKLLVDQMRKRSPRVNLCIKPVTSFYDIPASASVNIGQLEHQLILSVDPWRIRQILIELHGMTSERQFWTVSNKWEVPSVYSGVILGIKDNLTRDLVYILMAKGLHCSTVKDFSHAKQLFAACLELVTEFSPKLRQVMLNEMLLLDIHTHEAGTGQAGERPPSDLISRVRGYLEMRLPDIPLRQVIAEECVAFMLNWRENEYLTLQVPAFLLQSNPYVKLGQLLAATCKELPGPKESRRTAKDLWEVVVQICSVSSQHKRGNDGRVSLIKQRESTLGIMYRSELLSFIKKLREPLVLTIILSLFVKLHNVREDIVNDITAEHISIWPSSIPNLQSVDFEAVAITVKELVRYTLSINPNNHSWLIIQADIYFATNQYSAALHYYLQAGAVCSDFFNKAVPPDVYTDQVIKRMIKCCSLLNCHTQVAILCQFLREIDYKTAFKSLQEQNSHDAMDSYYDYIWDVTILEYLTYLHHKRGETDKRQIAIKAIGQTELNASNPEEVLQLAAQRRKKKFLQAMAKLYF
inactive: vemurafenib 0.016 | [1] 0.02 | barasertib -0.131 | [2] -0.024 | volasertib -0.061 | [3] 0.041 | [4] -0.075 | [5] 0.037 | saracatinib 0.09 | sotrastaurin 0.084 | alvocidib -0.011 | Tubastatin A -0.013 | [6] 0.083 | defactinib 0.084 | [7] 0.011 | encorafenib 0.098 | [8] -0.111 | alisertib -0.008 | [9] -0.033 | gefitinib -0.04

GMPS (UniProt P49915)
UniProt P49915, sequence (P49915 whole entry, looked up): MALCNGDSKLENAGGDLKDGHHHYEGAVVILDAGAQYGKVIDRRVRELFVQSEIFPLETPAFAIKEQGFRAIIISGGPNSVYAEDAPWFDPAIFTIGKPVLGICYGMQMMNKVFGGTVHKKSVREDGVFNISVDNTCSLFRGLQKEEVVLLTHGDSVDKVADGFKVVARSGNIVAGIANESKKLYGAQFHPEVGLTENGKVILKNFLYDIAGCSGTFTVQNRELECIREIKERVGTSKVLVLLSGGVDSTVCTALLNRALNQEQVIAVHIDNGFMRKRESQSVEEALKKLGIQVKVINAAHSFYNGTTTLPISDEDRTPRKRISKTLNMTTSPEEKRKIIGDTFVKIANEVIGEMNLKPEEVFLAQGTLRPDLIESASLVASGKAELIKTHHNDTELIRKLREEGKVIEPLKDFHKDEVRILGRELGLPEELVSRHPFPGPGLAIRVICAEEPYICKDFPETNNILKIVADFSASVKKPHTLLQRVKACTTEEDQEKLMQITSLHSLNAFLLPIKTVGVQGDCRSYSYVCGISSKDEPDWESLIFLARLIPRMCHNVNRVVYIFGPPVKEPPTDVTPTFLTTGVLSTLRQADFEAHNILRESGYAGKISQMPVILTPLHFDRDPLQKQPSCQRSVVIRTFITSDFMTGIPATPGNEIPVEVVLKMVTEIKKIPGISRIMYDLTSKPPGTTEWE
inactive: vemurafenib -0.006 | [1] -0.011 | barasertib -0.008 | [2] -0.05 | volasertib -0.046 | [3] -0.011 | [4] 0.128 | [5] -0.047 | saracatinib 0.014 | sotrastaurin -0.005 | alvocidib 0.04 | Tubastatin A -0.065 | [6] -0.009 | defactinib 0.014 | [7] -0.025 | encorafenib -0.022 | [8] 0.025 | alisertib 0.005 | [9] -0.003 | gefitinib -0.026

HDGFL2 isoform 2 (UniProt Q7Z4V5)
UniProt Q7Z4V5, sequence (Q7Z4V5 whole entry, looked up): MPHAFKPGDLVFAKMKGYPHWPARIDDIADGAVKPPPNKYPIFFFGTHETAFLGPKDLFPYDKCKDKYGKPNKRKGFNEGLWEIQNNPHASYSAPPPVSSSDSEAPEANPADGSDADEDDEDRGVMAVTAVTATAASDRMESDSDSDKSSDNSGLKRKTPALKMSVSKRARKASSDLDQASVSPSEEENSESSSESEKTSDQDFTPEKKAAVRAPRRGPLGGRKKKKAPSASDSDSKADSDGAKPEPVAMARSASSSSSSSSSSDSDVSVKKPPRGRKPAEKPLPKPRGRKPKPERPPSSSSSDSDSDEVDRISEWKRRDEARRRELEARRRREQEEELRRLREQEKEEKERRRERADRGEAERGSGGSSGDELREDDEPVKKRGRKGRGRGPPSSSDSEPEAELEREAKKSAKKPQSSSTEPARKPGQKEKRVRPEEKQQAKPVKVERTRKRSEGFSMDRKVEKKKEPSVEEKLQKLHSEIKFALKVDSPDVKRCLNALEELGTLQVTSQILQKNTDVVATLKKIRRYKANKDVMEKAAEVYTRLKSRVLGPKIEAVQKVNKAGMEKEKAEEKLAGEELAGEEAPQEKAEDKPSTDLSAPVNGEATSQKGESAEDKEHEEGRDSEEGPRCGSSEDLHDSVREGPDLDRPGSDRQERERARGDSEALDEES
inactive: vemurafenib 0.016 | [1] -0.003 | barasertib -0.01 | [2] 0.064 | volasertib 0.052 | [3] -0.066 | [5] 0.196 | saracatinib -0.015 | sotrastaurin 0.038 | alvocidib -0.155 | Tubastatin A 0.011 | [6] 0.013 | defactinib -0.008 | [7] 0.016 | encorafenib -0.004 | [8] -0.065 | alisertib -0.029 | [9] 0 | gefitinib 0.03
active: [4] -0.417
